SARS PLP yeast = SARS-CoV PLP inhibition in yeast; S. cerevisiae expressing SARS-CoV PLpro, growth rescue; Potency, µM (highest dose often 32.9 µM), without a hit: at the highest dose activity, positive = growth rescue, hits mostly activators; 330,000 tested, 0.19% active; AID 485353; calls by dose curve; further: potency means the concentration at half of the fitted maximal effect; 0% is about no effect; nearly all actives have a fitted effect of over 55% in size
LmPK inhibitor = LmPK (Leishmania mexicana) enzyme inhibition; Potency, µM (top dose mostly 57.5 µM), inactives show at the top dose activity change, negative = inhibition, most hits filed as inhibitors; Q27686; 290,000 tested, 0.37% active; AID 1721; purified LmPK, Kinase-Glo ATP luminescence, 1 h; further: potency means the concentration at half of the fitted maximal effect; on the % scale 0 is the no-effect control and ±100 the full control effect
Target sequence (Q27686 whole entry, looked up): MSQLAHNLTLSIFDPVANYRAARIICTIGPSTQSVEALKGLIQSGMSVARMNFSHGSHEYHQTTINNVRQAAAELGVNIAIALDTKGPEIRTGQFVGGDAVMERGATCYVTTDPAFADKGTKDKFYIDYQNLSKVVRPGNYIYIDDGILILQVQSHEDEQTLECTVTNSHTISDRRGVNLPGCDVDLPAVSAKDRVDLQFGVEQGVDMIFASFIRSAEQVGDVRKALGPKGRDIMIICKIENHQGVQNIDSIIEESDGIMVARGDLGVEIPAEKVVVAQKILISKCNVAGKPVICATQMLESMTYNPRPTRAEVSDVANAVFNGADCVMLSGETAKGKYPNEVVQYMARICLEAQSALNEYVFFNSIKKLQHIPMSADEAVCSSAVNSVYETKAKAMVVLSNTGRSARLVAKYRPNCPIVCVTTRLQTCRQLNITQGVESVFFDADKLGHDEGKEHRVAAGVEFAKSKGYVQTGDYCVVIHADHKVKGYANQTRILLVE
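Pyruvate kinase activity monitored as ATP production (luciferase luminescence). Conditions: 0.1 nM enzyme, 0.5 mM PEP, 0.1 mM ADP, 1 h, RT; normalized against uninhibited and no-enzyme wells.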
TbPYK inhibitor = T. brucei pyruvate kinase inhibition. Potency, µM (top dose mostly 76.8 µM), for the others: at the highest dose activity, negative = inhibition, most hits filed as inhibitors. 410,000 tested, 0.12% active. TbPYK enzyme, Kinase-Glo Plus ATP luminescence, 45 min. AID 624173. Q57TT1; further: potency means the concentration at half of the fitted maximal effect; on the % scale 0 is the no-effect control and ±100 the full control effect; nearly all actives have a fitted effect of over 50% in size
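Glycolytic pyruvate kinase of T. brucei was incubated with substrate, test compound and 130 uM ADP for 45 minutes at room temperature. Luminescent Kinase-Glo Plus signal was measured after 10 minutes.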
Cycloheximide cs = counter-screen for Shiga toxin inhibitors: cycloheximide protein synthesis inhibition; max response, %; AID 2314; cell reporter, cycloheximide protein synthesis inhibition counterscreen; 300,000 tested, 12% active; in the data active means max response mostly above about 13%, no sharp cut-off; inactive means mostly below about 14%; further: read at 38.3 µM for the half of the compounds with a filed dose; 0% is about no effect
NS1 inh = inhibitors of influenza NS1 protein function | Potency, µM (highest dose often 46.1 µM), inactives show at the top dose activity, positive = more growth | 270,000 tested, 0.4% active | AID 2326; calls by dose curve; further: potency means the concentration at half of the fitted maximal effect; actives are rising curves; nearly all actives have a fitted effect of over 50% in size
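Recovery from NS1-induced slow growth read by OD600 in budding yeast switched to galactose assay medium (pH 6.0, -URA) at 1:100 dilution. Compound 23 nl per well; the matching strain lacking NS1 serves as control.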
Shiga toxin inh = Shiga toxin inhibition. Vero cells, Shiga toxin protein synthesis inhibition reporter. inhibition, % at 38.7 µM. AID 2315. 290,000 tested, 9.2% active; in the data active means inhibition mostly above about 28%, no sharp cut-off; inactive means mostly below about 43%; further: 0% is about no effect
* hit, by the source's call; ? = inconclusive; · = no result shown; + = active, no number; [ ] = dose if it differs, or a comment. Shown is part of a subset that was picked to be rich in hits. Unless noted, the call rests on the fitted dose curve; in most records, active means well fitted curve in the direction sought with a large enough effect; inconclusive means small, poorly fitted or top-dose-only effect, or another doubt; inactive means no such curve, though single readings can be large; an effect the other way counts as inactive or inconclusive.

SMILES	SARS PLP yeast	LmPK inhibitor	TbPYK inhibitor	Cycloheximide cs	NS1 inh	Shiga toxin inh
Cc1csc(SCC(=O)Nc2ccccc2)n1	-2%	-1%	-2%	11*	?	66*
O=C(Oc1ccccc1/C=C\C(=O)c1cc2ccccc2o1)c1ccccc1	7%	-3%	-8%	35*	-7%	90*
COCC(=O)N1CCc2nc(-c3ccccc3)c3c(c2C1)CO[C@@H](C)C3	·	-3%[11.5 µM]	·	·	·	·
COc1ccc(/C=N/Nc2ncc(Br)cn2)c(OC)c1	0%	-7%	3%	46*	3%	51*
COc1cccc(CN2CCN(Cc3cc4ccccc4o3)CC2CCO)c1 (centres undefined)	-1%	4%	1%	7	20%	·
Cc1nn(-c2nc3ccccc3[nH]2)c(N)c1-c1ccc(Cl)cc1	-32%	3%	4%	46*	-7%	82*
Cc1cc(C(=O)Nc2cccc3ccccc23)c(C)o1	0%	1%	0%	25*	-6%	30
C=CCc1cc(OC)c(O)c(C(=O)NCCO)c1	·	·	-10%	·	·	·
COc1cccc(C2=NOC(C(=O)NCc3ccccc3)C2)c1 (centres undefined)	-2%	-2%	-1%	13	-31%	23
CC(C)c1ccc(NC(=O)[C@@H]2CCC(=O)N2C2OC(=O)c3ccccc32)cc1 (some centres undefined)	1%	-14%	-15%	28*	7%	38
O=C(Nc1ccc(Cl)cc1)N1CC2CC(C1)c1cccc(=O)n1C2 (centres undefined)	-1%	-1%	1%	28*	-16%	33
Cn1cc(C=C2C(=O)NC(=O)NC2=O)c2ccccc21	3%	-2%	6%	-3	3%	-4
CCOCCn1ccc2c(OCC(=O)Nc3ccc(C(N)=O)cc3)cccc2c1=O	·	·	4%	·	·	·
O=C(COC(=O)COc1ccccc1F)Nc1ccc(Cl)cn1	0%	3%	0%	-2	-4%	1
CSc1ccc(NC(=O)Nc2cc(C)ccn2)cc1	0%	0%	0%	55*	8%	171*
C/C(=N\NC(=O)c1ccccc1NC(=O)c1ccc(Cl)cc1)c1ccncc1	-22%	?	?	-16	·	-15
COc1cccc(-c2noc(C3CCCN(C(=O)c4cccc(F)c4)C3)n2)c1 (centres undefined)	-2%	-3%	3%	35*	1%	45*
O=C(CSc1nnc2ccccn12)N1CCOCC1	0%	-6%	0%	3	11%	-5
Cc1c(C(=O)N2CCOCC2)sc2nc(-c3ccccc3)cn12	-3%	-18%	-5%	21*	-12%	43*
O[C@@H]1COC2[C@@H](O)CO[C@@H]21 (some centres undefined)	·	·	·	12	·	-2
Brc1ccc(Nc2nc(-c3cccnc3)cs2)cc1	-15%	-4%	1%	54*	·	121*
CCCC[C@H]1COCCS(=O)(=O)N1Cc1ccc(Br)cc1	-20%	-4%	-5%	-4	-101%	-3
NS(=O)(=O)c1ccc(NCC2COc3ccccc3O2)c([N+](=O)[O-])c1 (centres undefined)	3%	1%	-2%	16*	7%	63
Clc1cc2nc3ccccn3c2cc1Cl	-44%	-4%	-7%	20*	-170%	68*
COc1cccc(Nc2nc(-c3sc(N)nc3C)cs2)c1	-4%	-6%	-3%	23*	-82%	+
COC(=O)C1=C(CS(=O)(=O)c2ccccc2)NC(=O)NC1c1ccccc1 (centres undefined)	9%	6%	8%	-3	14%	-1
O=C(Nc1ccc(NC(=O)c2cccs2)cc1)c1ccc(Br)cc1	·	·	1%	·	·	·
Cc1nc(C)c(-c2csc(Nc3ccc(O)cc3C)n2)s1	3%	1%	3%	1	15%	-7
C/C(=N\NC(=O)C1CC1)c1cccs1	18%	-1%	2%	-3	12%	5
Cc1ccc(C)c(OCc2cc(C(=O)N3CCNC(=O)C3)no2)c1	1%	4%	3%	15	9%	7
